Reference: the supplement of paper PMC11001985
Values without a mark were called inactive.

Compound: C#CCNC(=O)CCSSCCC(=O)NCCc1ccc(C=O)c(C=O)c1
Assay: lysine labeling ratio R10:1 (500 µM / 50 µM probe), SILAC-ABPP in living cells; higher = lower intrinsic lysine reactivity toward the probe, active = 2 or less
Conditions: HeLa; probe concentrations 500 vs 50 µM
Procedure, shortened: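 R, given per lysine, is the filtered median high-probe/low-probe MS1 peptide ratio, with the median then taken across forward and reverse replicates. Cells were living SILAC light and heavy HeLa cells in PBS at room temperature, labelled with 50 µM or 500 µM of an alkyne-tagged, disulfide-linked lysine probe. The ceiling applied is 20.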

UniProt P60981, sequence (P60981 whole entry): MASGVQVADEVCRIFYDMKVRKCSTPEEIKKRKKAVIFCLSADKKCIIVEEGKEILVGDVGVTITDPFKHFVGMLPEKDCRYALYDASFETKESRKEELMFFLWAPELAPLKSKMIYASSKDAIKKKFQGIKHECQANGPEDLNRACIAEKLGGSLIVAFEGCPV
UniProt P13667, sequence (P13667 whole entry): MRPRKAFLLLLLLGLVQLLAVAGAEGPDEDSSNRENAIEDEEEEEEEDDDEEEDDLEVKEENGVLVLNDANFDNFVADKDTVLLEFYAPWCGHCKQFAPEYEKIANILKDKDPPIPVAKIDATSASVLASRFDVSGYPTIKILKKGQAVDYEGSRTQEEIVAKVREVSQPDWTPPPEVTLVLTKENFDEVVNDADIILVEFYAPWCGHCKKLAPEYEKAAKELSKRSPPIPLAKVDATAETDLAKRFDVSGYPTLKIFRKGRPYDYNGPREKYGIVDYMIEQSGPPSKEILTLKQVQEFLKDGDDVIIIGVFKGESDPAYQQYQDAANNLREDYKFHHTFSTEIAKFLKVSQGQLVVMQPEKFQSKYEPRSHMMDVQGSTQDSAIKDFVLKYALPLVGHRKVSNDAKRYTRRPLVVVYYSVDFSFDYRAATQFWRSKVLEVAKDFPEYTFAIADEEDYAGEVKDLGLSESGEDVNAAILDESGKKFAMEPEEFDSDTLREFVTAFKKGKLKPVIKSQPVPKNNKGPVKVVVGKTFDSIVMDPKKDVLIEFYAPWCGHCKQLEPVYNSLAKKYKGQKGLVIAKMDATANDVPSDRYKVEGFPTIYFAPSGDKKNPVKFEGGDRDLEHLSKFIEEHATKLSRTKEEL
UniProt P21589, sequence (P21589 whole entry): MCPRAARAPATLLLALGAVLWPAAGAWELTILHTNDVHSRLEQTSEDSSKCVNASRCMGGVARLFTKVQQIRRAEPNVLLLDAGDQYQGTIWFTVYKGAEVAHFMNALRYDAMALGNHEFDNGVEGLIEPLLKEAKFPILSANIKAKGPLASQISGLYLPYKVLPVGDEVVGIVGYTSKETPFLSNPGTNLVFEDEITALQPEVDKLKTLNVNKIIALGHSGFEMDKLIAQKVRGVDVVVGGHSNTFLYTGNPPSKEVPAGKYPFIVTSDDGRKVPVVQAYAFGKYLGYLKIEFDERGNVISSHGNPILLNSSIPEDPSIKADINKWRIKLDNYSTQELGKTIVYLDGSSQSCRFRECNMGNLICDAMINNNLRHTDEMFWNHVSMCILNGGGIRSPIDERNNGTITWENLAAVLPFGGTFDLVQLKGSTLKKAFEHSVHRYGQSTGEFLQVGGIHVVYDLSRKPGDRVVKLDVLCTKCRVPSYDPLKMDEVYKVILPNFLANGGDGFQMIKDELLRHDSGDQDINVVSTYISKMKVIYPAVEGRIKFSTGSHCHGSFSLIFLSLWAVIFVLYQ
UniProt O15230, sequence (O15230 whole entry): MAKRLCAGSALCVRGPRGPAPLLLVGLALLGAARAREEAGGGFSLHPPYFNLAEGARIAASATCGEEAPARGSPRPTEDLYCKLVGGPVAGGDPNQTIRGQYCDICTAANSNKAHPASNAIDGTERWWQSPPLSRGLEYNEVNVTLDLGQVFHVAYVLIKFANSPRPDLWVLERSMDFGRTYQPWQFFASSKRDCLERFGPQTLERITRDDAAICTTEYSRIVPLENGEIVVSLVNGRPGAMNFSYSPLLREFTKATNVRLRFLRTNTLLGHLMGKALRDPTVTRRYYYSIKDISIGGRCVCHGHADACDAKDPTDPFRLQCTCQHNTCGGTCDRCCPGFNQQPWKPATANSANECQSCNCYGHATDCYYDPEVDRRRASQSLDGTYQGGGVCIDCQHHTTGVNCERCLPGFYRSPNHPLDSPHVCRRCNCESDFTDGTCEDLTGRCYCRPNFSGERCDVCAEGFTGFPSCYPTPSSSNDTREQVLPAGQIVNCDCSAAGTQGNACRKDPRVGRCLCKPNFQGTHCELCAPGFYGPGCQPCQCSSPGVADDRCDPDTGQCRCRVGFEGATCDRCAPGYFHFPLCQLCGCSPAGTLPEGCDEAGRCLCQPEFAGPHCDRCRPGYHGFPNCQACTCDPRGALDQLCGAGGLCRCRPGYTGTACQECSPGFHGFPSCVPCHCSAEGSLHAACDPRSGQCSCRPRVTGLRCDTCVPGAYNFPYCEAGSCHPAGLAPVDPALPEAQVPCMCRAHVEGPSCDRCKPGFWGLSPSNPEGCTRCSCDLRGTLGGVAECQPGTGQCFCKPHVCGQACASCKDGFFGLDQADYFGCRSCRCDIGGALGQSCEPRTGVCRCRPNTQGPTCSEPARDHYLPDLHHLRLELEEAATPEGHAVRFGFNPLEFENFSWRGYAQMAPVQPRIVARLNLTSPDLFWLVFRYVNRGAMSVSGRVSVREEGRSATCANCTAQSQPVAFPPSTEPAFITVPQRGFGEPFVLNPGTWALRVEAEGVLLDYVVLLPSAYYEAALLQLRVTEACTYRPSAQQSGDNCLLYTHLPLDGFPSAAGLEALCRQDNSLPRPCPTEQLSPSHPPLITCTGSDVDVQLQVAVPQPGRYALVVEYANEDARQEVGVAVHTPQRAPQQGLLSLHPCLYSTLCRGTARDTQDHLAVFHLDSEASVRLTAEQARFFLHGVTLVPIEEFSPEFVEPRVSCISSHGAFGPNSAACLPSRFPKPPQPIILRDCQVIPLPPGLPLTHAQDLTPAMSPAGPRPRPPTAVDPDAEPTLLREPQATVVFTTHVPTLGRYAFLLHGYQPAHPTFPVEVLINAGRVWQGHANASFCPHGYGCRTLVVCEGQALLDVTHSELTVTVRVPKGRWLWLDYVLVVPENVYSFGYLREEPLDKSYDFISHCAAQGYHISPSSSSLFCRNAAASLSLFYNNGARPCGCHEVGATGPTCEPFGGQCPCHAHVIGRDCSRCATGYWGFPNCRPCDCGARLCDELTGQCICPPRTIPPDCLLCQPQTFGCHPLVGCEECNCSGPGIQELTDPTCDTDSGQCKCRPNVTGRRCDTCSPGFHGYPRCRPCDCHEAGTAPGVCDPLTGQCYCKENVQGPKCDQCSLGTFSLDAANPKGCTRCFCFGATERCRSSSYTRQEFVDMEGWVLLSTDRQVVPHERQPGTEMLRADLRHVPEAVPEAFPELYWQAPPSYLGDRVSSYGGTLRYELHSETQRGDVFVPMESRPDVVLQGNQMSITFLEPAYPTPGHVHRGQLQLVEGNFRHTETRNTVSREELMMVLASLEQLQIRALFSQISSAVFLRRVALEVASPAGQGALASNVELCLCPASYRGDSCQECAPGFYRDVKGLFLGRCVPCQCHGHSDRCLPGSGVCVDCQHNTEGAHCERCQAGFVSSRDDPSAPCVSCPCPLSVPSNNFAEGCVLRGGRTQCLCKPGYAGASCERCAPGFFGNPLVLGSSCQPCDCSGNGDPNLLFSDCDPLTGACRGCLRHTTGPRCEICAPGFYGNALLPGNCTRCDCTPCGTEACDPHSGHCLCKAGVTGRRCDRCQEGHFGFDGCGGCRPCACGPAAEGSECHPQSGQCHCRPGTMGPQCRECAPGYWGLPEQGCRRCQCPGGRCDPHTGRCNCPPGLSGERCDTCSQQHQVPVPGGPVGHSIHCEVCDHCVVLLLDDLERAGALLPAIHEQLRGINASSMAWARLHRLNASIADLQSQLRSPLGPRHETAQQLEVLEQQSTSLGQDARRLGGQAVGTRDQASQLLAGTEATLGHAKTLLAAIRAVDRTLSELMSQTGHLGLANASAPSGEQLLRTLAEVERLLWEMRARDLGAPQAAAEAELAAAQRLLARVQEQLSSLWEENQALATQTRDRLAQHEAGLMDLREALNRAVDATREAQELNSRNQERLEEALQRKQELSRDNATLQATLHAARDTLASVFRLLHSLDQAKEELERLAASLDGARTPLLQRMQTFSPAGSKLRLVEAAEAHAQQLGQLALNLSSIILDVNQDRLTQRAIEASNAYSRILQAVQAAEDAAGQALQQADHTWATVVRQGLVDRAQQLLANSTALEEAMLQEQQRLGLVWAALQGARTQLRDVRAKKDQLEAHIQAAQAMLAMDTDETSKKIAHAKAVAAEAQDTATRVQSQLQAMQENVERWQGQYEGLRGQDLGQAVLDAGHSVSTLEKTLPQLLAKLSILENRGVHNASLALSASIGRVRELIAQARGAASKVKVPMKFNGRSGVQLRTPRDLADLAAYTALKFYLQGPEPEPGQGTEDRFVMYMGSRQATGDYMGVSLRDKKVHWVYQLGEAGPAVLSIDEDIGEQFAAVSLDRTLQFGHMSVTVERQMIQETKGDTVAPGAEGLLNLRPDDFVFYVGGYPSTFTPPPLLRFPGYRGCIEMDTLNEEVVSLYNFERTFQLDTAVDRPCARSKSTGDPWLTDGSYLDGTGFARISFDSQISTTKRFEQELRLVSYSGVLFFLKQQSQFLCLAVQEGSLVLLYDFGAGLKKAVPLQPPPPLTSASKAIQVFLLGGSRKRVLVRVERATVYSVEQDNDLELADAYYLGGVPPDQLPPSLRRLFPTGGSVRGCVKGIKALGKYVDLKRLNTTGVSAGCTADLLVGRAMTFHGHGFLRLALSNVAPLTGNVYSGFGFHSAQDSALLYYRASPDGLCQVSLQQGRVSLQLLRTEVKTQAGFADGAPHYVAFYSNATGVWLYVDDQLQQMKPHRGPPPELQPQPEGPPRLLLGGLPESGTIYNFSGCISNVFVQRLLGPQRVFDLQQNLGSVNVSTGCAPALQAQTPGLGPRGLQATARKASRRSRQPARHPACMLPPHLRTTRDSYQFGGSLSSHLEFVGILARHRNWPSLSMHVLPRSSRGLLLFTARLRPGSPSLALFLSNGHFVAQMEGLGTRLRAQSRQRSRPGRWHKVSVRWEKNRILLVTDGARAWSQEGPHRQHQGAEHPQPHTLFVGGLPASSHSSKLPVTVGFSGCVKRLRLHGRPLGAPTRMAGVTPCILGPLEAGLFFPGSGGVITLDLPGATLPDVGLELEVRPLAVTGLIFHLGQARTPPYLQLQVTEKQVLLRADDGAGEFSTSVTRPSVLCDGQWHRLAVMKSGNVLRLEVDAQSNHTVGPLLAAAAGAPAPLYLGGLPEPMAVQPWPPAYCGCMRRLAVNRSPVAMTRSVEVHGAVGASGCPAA

For “IGF2R (lysine site: K1285) (UniProt P11717)”, which “lysine labeling ratio R10:1” value is on record?
Its value is 0.936 (active).

Which “lysine labeling ratio R10:1” value does the source give for “LRP1 (lysine site: K3910) (UniProt Q07954)” here?
Its value is 1.43 (active).

How did the “lysine labeling ratio R10:1” value turn out when “F11R (lysine site: K178) (UniProt Q9Y624)” was run?
Its value is 5.39.

For “PDIA4 (lysine site: K637) (UniProt P13667)”, which “lysine labeling ratio R10:1” value is on record?
The value was 2.44.

“EIF2S3 (lysine site: K70) (UniProt P41091)” was tested. Which “lysine labeling ratio R10:1” value did it give?
The value was 3.79.

With UniProt Q8WXI7 (lysine site: K14239) as the target, how does the “lysine labeling ratio R10:1” value read?
The value was 4.55.

With “L1CAM (lysine site: K515) (UniProt P32004)” as the target, how does the “lysine labeling ratio R10:1” value read?
The value was 1.77 (active).

Which “lysine labeling ratio R10:1” value does the source give for “NOTCH2 (lysine site: K1350) (UniProt Q04721)” here?
The value was 2.12.

How did the “lysine labeling ratio R10:1” value turn out when “RPSA (lysine site: K89) (UniProt P08865)” was run?
The value was 4.12.

With “RARS (lysine site: K60) (UniProt P54136)” as the target, how does the “lysine labeling ratio R10:1” value read?
Its value is 3.02.

How did the “lysine labeling ratio R10:1” value turn out when “CYR61 (lysine site: K203) (UniProt O00622)” was run?
Its value is 2.96.

How did the “lysine labeling ratio R10:1” value turn out when “EEF2 (lysine site: K407) (UniProt P13639)” was run?
The value was 1.45 (active).

Which “lysine labeling ratio R10:1” value does the source give for “LAMA5 (lysine site: K1227) (UniProt O15230)” here?
Its value is 2.71.

UniProt Q14574 (lysine site: K180) was tested. Which “lysine labeling ratio R10:1” value did it give?
Its value is 1.97 (active).

How did the “lysine labeling ratio R10:1” value turn out when “DSTN (lysine site: K78) (UniProt P60981)” was run?
Its value is 1.54 (active).

For “PTPRS (lysine site: K144) (UniProt Q13332)”, which “lysine labeling ratio R10:1” value is on record?
Its value is 1.57 (active).

With “RPL34 (lysine site: K62) (UniProt P49207)” as the target, how does the “lysine labeling ratio R10:1” value read?
Its value is 10.1.

For “ANXA2 (lysine site: K281) (UniProt P07355)”, which “lysine labeling ratio R10:1” value is on record?
Its value is 5.78.

Which “lysine labeling ratio R10:1” value does the source give for UniProt Q15149 (lysine site: K3384) here?
Its value is 4.26.

Which “lysine labeling ratio R10:1” value does the source give for “GPC1 (lysine site: K383) (UniProt P35052)” here?
The value was 1.73 (active).

How did the “lysine labeling ratio R10:1” value turn out when “FZD1 (lysine site: K384) (UniProt Q9UP38)” was run?
The value was 0.938 (active).

For “FLNB (lysine site: K1005) (UniProt O75369)”, which “lysine labeling ratio R10:1” value is on record?
The value was 4.49.

With “SURF4 (lysine site: K22) (UniProt O15260)” as the target, how does the “lysine labeling ratio R10:1” value read?
The value was 3.81.

For “LNPEP (lysine site: K624) (UniProt Q9UIQ6)”, which “lysine labeling ratio R10:1” value is on record?
Its value is 0.72 (active).

For UniProt Q13620 (lysine site: K903), which “lysine labeling ratio R10:1” value is on record?
Its value is 3.24.

How did the “lysine labeling ratio R10:1” value turn out when “P4HB (lysine site: K71) (UniProt P07237)” was run?
The value was 7.22.

For “JPT2 (lysine site: K90) (UniProt Q9H910)”, which “lysine labeling ratio R10:1” value is on record?
The value was 5.53.

Which “lysine labeling ratio R10:1” value does the source give for UniProt P54851 (lysine site: K129) here?
Its value is 4.76.

How did the “lysine labeling ratio R10:1” value turn out when UniProt P21589 (lysine site: K478) was run?
Its value is 1.17 (active).

“ITGB1 (lysine site: K202) (UniProt P05556)” was tested. Which “lysine labeling ratio R10:1” value did it give?
Its value is 4.2.

With “TXNRD1 (lysine site: K396) (UniProt Q16881)” as the target, how does the “lysine labeling ratio R10:1” value read?
The value was 2.09.

How did the “lysine labeling ratio R10:1” value turn out when “ITGA5 (lysine site: K943) (UniProt P08648)” was run?
Its value is 2.54.

Which “lysine labeling ratio R10:1” value does the source give for “ATP1B1 (lysine site: K111) (UniProt P05026)” here?
Its value is 2.14.

“ACTR3 (lysine site: K42) (UniProt P61158)” was tested. Which “lysine labeling ratio R10:1” value did it give?
Its value is 1.04 (active).

For “M6PR (lysine site: K50) (UniProt P20645)”, which “lysine labeling ratio R10:1” value is on record?
Its value is 2.84.

How did the “lysine labeling ratio R10:1” value turn out when “SPTAN1 (lysine site: K296) (UniProt Q13813)” was run?
Its value is 2.12.

With “CELSR2 (lysine site: K2183) (UniProt Q9HCU4)” as the target, how does the “lysine labeling ratio R10:1” value read?
The value was 4.05.

With “IL17RA (lysine site: K274) (UniProt Q96F46)” as the target, how does the “lysine labeling ratio R10:1” value read?
Its value is 0.998 (active).

For “NEGR1 (lysine site: K52) (UniProt Q7Z3B1)”, which “lysine labeling ratio R10:1” value is on record?
The value was 4.69.

For “MET (lysine site: K380) (UniProt P08581)”, which “lysine labeling ratio R10:1” value is on record?
The value was 1.21 (active).
